Assay outcomes deposited in PubChem by National Center for Advancing Translational Sciences (NCATS).
ClpP mod – qHTS Assay for Activators of ClpP; AID 651965, 2013; ATP-dependent Clp protease proteolytic subunit (Bacillus subtilis (strain 168)), P80244; purified B. subtilis ClpP, FRET peptide cleavage, 20 min; Potency, µM (highest dose often 57.5 µM), inactives show at the top dose activity change, negative = active; hit rate 1.9% among 340,000; active means well fitted falling curve with a large enough effect; inconclusive means small, poorly fitted or top-dose-only effect; inactive means no such curve, though single readings can be large or run the other way; further: potency means the concentration at half of the fitted maximal effect; the source files actives as falling curves though it sought activators and does not explain the sign; nearly all actives have a fitted effect of over 65% in size
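Purified B. subtilis ClpP, 10 microg/mL final in Tris/HCl pH8 with KCl, BSA, glycerol and Tween-20, cleaved an Abz/nitrotyrosine-quenched decapeptide. Fluorescence (ex 320, em 430) was read at 0 and 20 min at room temperature. Delta was normalized to 5.8 microM ADEP and DMSO/no-enzyme controls.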
TDP1 cell CPT – DT40-hTDP1 cell growth loss with CPT; chicken DT40 Tdp1-/-;hTDP1 cells + 20 nM CPT, ATP luminescence, 48 h; hit rate 12% among 420,000; AID 686979; Potency, µM (top dose mostly 46.2 µM), without a hit: at the top dose activity change, negative = growth inhibition, usual class: inhibitors; further: potency means the concentration at half of the fitted maximal effect; on the % scale 0 is the no-effect control and ±100 the full control effect; nearly all actives have a fitted effect of over 55% in size
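Chicken DT40 Tdp1-/- cells complemented with human TDP1, 400 cells/well, exposed to compounds plus 20 nM camptothecin for at least 48 h at 37 C; viability read as ATP content by CellTiter-Glo luminescence.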
DT40 TDP1 no CPT – qHTS for Inhibitors of human tyrosyl-DNA phosphodiesterase 1 (TDP1): qHTS in cells in absence of CPT; DT40 Tdp1-/- hTDP1 cells, no CPT, ATP luminescence, 48 h; Potency, µM (top dose mostly 46.2 µM), for the others: at the highest dose activity change, negative = growth inhibition, hits mostly inhibitors; hit rate 15% among 420,000; further: potency means the concentration at half of the fitted maximal effect; on the % scale 0 is the no-effect control and ±100 the full control effect; nearly all actives have a fitted effect of over 55% in size
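Compound effects on proliferation are scored in DT40 Tdp1-/-;hTDP1 cells in the absence of CPT. ATP levels (CellTiter-Glo luminescence) are recorded after a ≥48 hr, 37 °C incubation.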
IL-1B inflam inh – blocks inflammasome-driven IL-1 beta release | AID 743279 | hit rate 4.7% among 360,000 | THP-1 LPS/ATP IL-1B secretion, AlphaLISA, 16 h; active compounds read low | activity change, % at 57.5 µM; in the data active means activity change below about -50%; inconclusive means mostly about -30% to -49%; further: on the % scale 0 is the no-effect control and ±100 the full control effect
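THP-1 cells pretreated 1 hr with compounds (up to 57.5 uM final), then stimulated with LPS (250 ng/mL final) plus ATP (1.25 mM final); secreted IL-1B measured by AlphaLISA after 16 hr, decreased signal indicating inhibition.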
D3 antag – D3 dopamine receptor (human) antagonism. P35462. D3R cells, DiscoveRx beta-arrestin luminescence, antagonist mode; active compounds read low. max response, negative = inhibition, %. hit rate 2.5% among 360,000. AID 652054; in the data active means max response below about -50%; inconclusive means no clear call, values can overlap the other calls; further: on the % scale 0 is the no-effect control and ±100 the full control effect
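Cells expressing the human receptor were seeded at 1500 cells/well, incubated overnight at 37 degrees C in 5% CO2, then exposed to library compounds with dopamine controls for 90 minutes at 37 degrees C before luminescent detection.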
DRD3 agonist – agonists of human D3 dopamine receptor. P35462. D3R DiscoveRx beta-arrestin cells, luminescence, 90 min. max activation, %. hit rate 0.58% among 410,000. AID 652048; in the data active means max activation above about 30%; further: 0% is about no effect
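Cells at 1500/well, incubated overnight, then treated with pinned compounds (dopamine as control) for 90 min at 37 degrees C. DiscoveRx reagent added for 30 - 60 minutes at room temperature; luminescence read.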
The depositor's hits bear a star; i = inactive; ? = inconclusive; nt = not tested or not shown; [ ] = dose if it differs, or a comment. Most compounds without a hit are left out; they make up all but 21% or so of the library. Unless noted, the call rests on the fitted dose curve; in most records, active means well fitted inhibition curve with a large enough effect; inconclusive means small, poorly fitted or top-dose-only effect; inactive means flat fitted curve, though single readings scatter.

SMILES	ClpP mod	TDP1 cell CPT	DT40 TDP1 no CPT	IL-1B inflam inh	D3 antag	DRD3 agonist
COc1cc(=O)n2c(c1C(=O)NCc1nonc1C)CCN(C(=O)c1cccc(C)c1C)CC2	nt	4%	-23%	nt	nt	nt
S=C(NCCc1ccccc1)N1CCCC1	0%	11%	9%	-7	-11	-4
O=C(c1cccs1)N1N=C(c2ccccc2)CC1c1ccccc1O (configuration not stated)	nt	-3%	?	-79*	1	4
CC(C)OCCCN(Cc1ccco1)C(=O)c1cc2c(s1)-c1ccccc1OC2	5%	nt	nt	nt	nt	6
CCCNC(=O)C1(C)CCCN(CC(=O)c2ccccc2OC)C1 (configuration not stated)	-8%	2%	2%	20	0	3
Cc1ccc(NC(=O)c2ccc(-c3cc(Cl)ccc3Cl)o2)c(C)c1	?	21µM*	?	-17	-16	-13
CC(C(=O)c1ccccc1)[n+]1cccc(Cl)c1 (configuration not stated)	1%	3%	?	nt	nt	nt
CCOc1ccc(-n2c(Cc3ccccc3)nnc2SCc2c(C)noc2C)cc1	2.8µM*	?	?	-1	0	10
COc1ccc(NC(=O)Nc2cccc3ccccc23)c(OC)c1	?	?	4%	9	-1	-6
COc1ccccc1NC(=O)C(=O)NCC1COc2ccccc2O1 (configuration not stated)	-1%	-7%	0.56µM*	-5	6	0
CCc1ccc2nc(NC(=O)C3CCN(c4ncnc5sc(C)c(C)c45)CC3)sc2c1	-17%	?	?	31	6	1
N#CC(c1ccc(N)cc1)C(CC(=O)c1ccccc1)c1ccccc1 (configuration not stated)	2%	?	29µM*	-16	1	5
COc1cc2c(cc1OC)C(c1ccccc1O)NCC2 (configuration not stated)	0%	-6%	-17%	-7	6	12
CCC(=O)NC(c1ccc(C)cc1)c1cc([N+](=O)[O-])c2cccnc2c1O (configuration not stated)	-3%	?	21µM*	42	?	-7
COC(=O)[C@@H]1C2CC3c4[nH]c5cc(OC)ccc5c4CCN3CC2C[C@H](OC(=O)c2cc(OC)c(OC)c(OC)c2)C1OC (some centres not stated)	nt	23µM*	?	nt	nt	nt
Cn1nc(C#N)c(=O)[nH]c1=O	nt	8%	6%	8	3	-14
COc1c(O[C@@H]2O[C@H](CO)[C@@H](O)[C@H](O)[C@H]2O)cc2c(c1OC)-c1ccc(SC)c(=O)cc1[C@@H](NC(C)=O)CC2	nt	12%[21.1 µM]	-1%[21.1 µM]	nt	nt	-20
CCOc1ccccc1CNC(=O)Cc1ccc(NC(=O)N2CCCCc3ccccc32)cc1	0%	12µM*	9.2µM*	nt	nt	1
O=S1(=O)OC(c2ccc(O)cc2)(c2ccc(O)cc2)c2ccccc21	nt	5%	0%	nt	nt	-6
CCc1cc2ccc(C)cc2nc1SCC(=O)N1CCN(C(=O)c2ccco2)CC1	-2%	?	18µM*	?	-1	-7
O=C(NCCC1CCCCN1S(=O)(=O)c1ccccc1)C(=O)Nc1ccccc1 (configuration not stated)	1%	?	?	-16	11	1
O=C(NC1CCCCC1)C(c1ccncc1)n1c(=O)c(-c2cc3ccccc3[nH]2)nc2ccccc21 (configuration not stated)	?	18µM*	?	?	8	3
O=C1C2C3c4ccccc4C(c4ccccc43)[C@@H]2C(=O)N1c1ccccn1 (some centres not stated)	-1%	?	21µM*	10	15	7
Cn1c(=O)n(C)c2cc(N3CCOCC3)c(NS(=O)(=O)c3ccc(Br)cc3)cc21	-3%	15µM*	?	nt	nt	1
CC(C)CNC(=O)C1=CC(c2ccc3c(c2)OCO3)=NS(=O)(=O)N1C	-1%	-28%	-16%	nt	nt	0
SMILES	ClpP mod	TDP1 cell CPT	DT40 TDP1 no CPT	IL-1B inflam inh	D3 antag	DRD3 agonist
CSc1nc(=S)cc(C)[nH]1	nt	18µM*	?	13	-2	3
O=C(N/N=C/c1ccccc1C(=O)O)c1ccc(COc2cccc3cccnc23)cc1	nt	-5%	-4%	0	-3	-3
O=C(/C=C/NNC(=O)c1ccccc1O)c1ccccc1	nt	?	16µM*	-3	0	-5
COc1ccc(C)cc1Nc1nc2c(S(=O)(=O)c3cc(C)ccc3C)nnn2c2ccsc12	-17%	0%	-7%	nt	nt	-2
COCCNC(=O)/C(C#N)=C/c1cc(C(C)C)c(OC)cc1C	-22%	?	?	-71*	-77*	-40
COc1cc(OC)c2c(-c3cccc(-c4ccc(O)cc4)c3)cc(=O)oc2c1	-8%	?	16µM*	73	-5	-26
CC(=O)N(C)c1ccc(NC(=S)Nc2ccc(C(C)C)cc2)cc1	-1%	16µM*	26µM*	21	14	0
O=C(NCc1nnc(SCc2ccc(F)cc2)n1-c1ccccc1)C12CC3CC(CC(C3)C1)C2	-1%	16µM*	5.8µM*	-79*	-51*	0
CSc1nccc(-c2cc(Cl)c3c(c2)CC(CNC(=O)c2ccc(C)nc2)O3)n1 (configuration not stated)	nt	-6%	-4%	nt	nt	nt
Nc1nc2c(nc(Br)n2C2OC(CO)C(O)C2O)c(=O)[nH]1 (configuration not stated)	nt	5%	13%	nt	nt	nt
CCC1(c2ccccc2)NC(=O)N(CC(=O)Nc2ccc(N3CCOCC3)cc2)C1=O (configuration not stated)	-4%	-10%	0%	-10	-9	-2
COc1ccc(CN2C(=O)C(CC(=O)NCCCCc3ccccc3)CC(C(=O)N(C(C)C)C(C)C)=C2C)cc1 (configuration not stated)	-1%	13µM*	12µM*	-27	-2	-1
CCOc1ccc(CCNC(=O)c2cn(CC)c3ccc(S(=O)(=O)N4CCCCCC4)cc3c2=O)cc1OCC	?	?	18µM*	nt	nt	-2
O=C(N/N=C\c1cccc(F)c1)c1ccc(Cn2cc(Br)c([N+](=O)[O-])n2)o1	nt	-22%	0%	?	-87*	-14
COC(=O)C1=C(C(=O)OC)[C@@H]2N(C)c3ccc(OC)cc3[C@@]23C[C@@H](C(=O)OC)N(C(=O)NC2CCCCC2)C3=N1	-3%	-7%	-25%	-2	0	-16
CCCCCNCc1cccc(Br)c1	0%	?	-18%	-23	-63*	-31
FC(F)(F)c1cc(-c2ccco2)nc2ncnn12	28µM*	-6%	-14%	-14	-8	-5
O=C(Cn1nc(CNc2ccc(Cl)cc2)[n+]2c1CCCCC2)c1ccccc1	4%	5.2µM*	8.2µM*	-53*	12	-15
O=[N+]([O-])c1ccc2c([N+](=O)[O-])ccc3c2c1CC3	2%	18µM*	18µM*	?	-9	0
